This note sets out measurements from PubChem BioAssay AID651784 (National Center for Advancing Translational Sciences (NCATS), 2012).

SMILES strings stand for the structures. Results filed as inconclusive are left out. Active and inactive are the calls of the source. The call rests on the fitted dose curve; in most records, active means well fitted inhibition curve with a large enough effect; inconclusive means small, poorly fitted or top-dose-only effect; inactive means no such curve, though single readings can be large or run the other way.
Potency means the concentration at half of the fitted maximal effect.

A short description of the assay: Acumen qHTS Assay for Inhibitors of the mTORC1 Signaling Pathway in MEF (Tsc2-/-, p53-/-) Cells: Hit Validation. Further: nearly all actives have a fitted effect of over 65% in size. The note with it: Acumen imaging; activity change, negative = inhibition: at 37.3 µM (top of the series). The text has this: The mammalian target of rapamycin (mTOR) is an intracellular serine/threonine kinase Aberrant regulation of mTOR signaling plays a causative role in a number of human diseases, including cancer, benign tumors such as lymphangioleiomyomatosis (LAM) and Tuberous Sclerosis Complex (TSC), and metabolic diseases such as diabetes and obesity. This project aims to identify inhibitors of ribosomal protein S6 (rpS6) phosphorylation. The phosphorylation of rpS6 is a key event downstream of mTOR activation. The assay uses a phospho-specific antibody of phospho-rpS6 to detect inhibitors of mTOR activation. Mutations in the Tsc1 and Tsc2 genes are the underlying genetic lesions responsible for TSC, causing constitutive activation of the mTORC1 pathway and leading to profound effects on cell metabolism. Aberrant metabolism in cancer has recently received significant attention as a target to develop therapeutic agents in the treatment of cancer.1 As Tsc2-/- cells have lost the ability to respond to energy and growth factor deprivation, these cells are unable to properly down regulate cellular biosynthetic processes in response to metabolic stress, and are thus extremely sensitive to glucose deprivation-induced death.2 A central goal of this project is to explore the unique cell survival and metabolic properties of cells with Tsc1 or Tsc2 by screening for compounds that selectively target the Tsc2-/- MEFs by screening both Tsc2-/- and WT MEF cell lines. We hope to better understand these aspects of TSC physiology in order to exploit them for therapeutic benefit.
NIH Molecular Libraries Probe Production Centers Network [MLPCN]
NIH Chemical Genomics Center [NCGC]
Assay Submitter (PI): Blenis, John; Harvard University
For quantitative high throughput analysis of mTORC1 signaling, we developed a cell-based assay for immuno-fluorescence based detection of rpS6 phosphorylation on the Acumen Explorer that will be used a platform for the primary small molecule screen. Mouse embryonic fibroblasts (MEFs) are cultured in 1536-well plates using DMEM + 10% FBS. Twenty-four hrs after plating, test compounds (solubilized in DMSO) are delivered and incubated with the cells for 24 hrs at 37 degree Celsius. Following the incubation, media with compound is aspirated and the cells are fixed in 4% paraformaldehyde (PFA) containing PBS + 0.2% TX-100. Next, PFA is aspirated, cells are washed two times with PBS plus 0.2% TX-100 and the cells are blocked for 1 hr at room temperature (blocking buffer: LiCOR Blocking Buffer plus 0.2% TX-100). This is followed by aspiration and staining with Alexa-488 conjugated-phospho-rpS6 Ser235/236 antibody for 2 hours at room temperature (Cell Signaling Technology # 4803, 1:50 dilution in blocking buffer). Cells are washed two times with PBS plus 0.2% TX-100, and stained with 10 uM propidium iodide (PI) for 20-25 minutes for cell number measurement (1:500 dilution of Hoescht staining is also added for IN Cell imaging). The plates are scanned on the Acumen Explorer laser scanning instrument (TTP Labtech) using the 488nm laser for simultaneous excitation of the Alexa-488 and PI. […] Fluorescence emission from the PI stain is selected using a 575-640 nm band pass filter. The normalized phospho-S6 staining is calculated as the ratio of the integrated Alexa 488 intensity divided by the integrated PI intensity for the single concentration rapamycin control (7.5 nM) and DMSO columns. […] Inhibition of the pathway is defined based on the normalized phospho-S6 intensity in rapamycin treated cells. Active cells are defined as those with a normalized phospho-S6 staining above this threshold, and each treatment is reported as the % positive cells in the well, where thresholds are defined by selecting wells with the highest and lowest signal and differentiating between the % non-active and % active populations. In addition to the pathway specific phospho-S6 endpoint, the number of PI stained cells from the Acumen is recorded as a measure of cell viability. […]
For the compound `Cc1cccc(N(CC(=O)NCCSc2ccc(Cl)cc2)S(=O)(=O)c2ccccc2)c1C`, the Potency was 13.1 µM (active).

As for `Cc1oc(-c2ccc(Cl)cc2)nc1CN1CCC(C(=O)NCCCN2CCN(c3cccc(Cl)c3)CC2)CC1`, the Potency was 5.85 µM (active).

For the compound `CCOc1ccc(CN(CCc2ccc3c(c2)OCO3)Cc2ccc(C)cc2)cc1`, the activity change, negative = inhibition was -0.408%.

Regarding `CCOc1ccc(/C=C/c2nc(C#N)c(NCc3ccccc3)o2)cc1`, the Potency is 1.04 µM (active).

With `COc1ccc2nc(NC(=O)c3nc(S(=O)(=O)Cc4cccc(C)c4)ncc3Cl)sc2c1`, the Potency is 2.07 µM (active).

For the compound `NC(N)=NC(=O)c1nc(Cl)c(N)nc1N`, the activity change, negative = inhibition was 57.9%.

With `O=C(NCCc1ccc(Cl)cc1)C(=O)NCC(c1cccs1)S(=O)(=O)c1cccs1` (configuration not stated), the activity change, negative = inhibition was -3.28%.

`CCCCOc1ccc(CN2C(=O)C(=O)c3cc(C)ccc32)cc1OC`: the Potency was 0.261 µM (active).

Consider `COc1ccc(C(=O)Nc2ccc3c(c2)N(C)C(=O)c2ccccc2S3)cc1OC`, for which the Potency is 10.4 µM (active).

For the compound `COc1ccccc1N=c1scc(-c2ccc(S(=O)(=O)N3CCCC3)cc2)n1C`, the Potency was 5.85 µM (active).

For the compound `COc1ccc(S(=O)(=O)NCCc2sc3nc(-c4ccc(C)cc4)nn3c2C)cc1F`, the Potency is 7.36 µM (active).

On to `CCN(CC)C(=O)c1ccc(NC(=O)CCn2nc(-c3ccc(C)cc3)c3ccccc3c2=O)cc1`, for which the activity change, negative = inhibition was -9.62%.

In the case of `Cc1ccc(-n2c(/C=C/c3ccc(Br)s3)nc3ccccc3c2=O)cc1C`, the activity change, negative = inhibition was -10.2%.

Turning to `Cc1ccccc1-c1nc(CN2C(=O)CN=C(c3ccccc3)c3ccccc32)c(C)o1`, the activity change, negative = inhibition was -13.1%.

As to `CN[C@@H]1C[C@@]2(C)O[C@@H]([C@@H]1OC)n1c3ccccc3c3c4c(c5c6ccccc6n2c5c31)C(=O)NC4`, the Potency was 0.0163 µM (active).

Consider `COc1ccc(N2CCN(C(=O)C3CCCN(S(=O)(=O)c4ccc5c(c4)CCCN5C(C)=O)C3)CC2)cc1` (configuration not stated), for which the Potency was 16.5 µM (active).

On to `O=C(c1ccccc1)c1ccc2nc(N3CCN(c4ccc(F)cc4)CC3)c3nncn3c2c1`, for which the Potency is 18.5 µM (active).
